From PubChem BioAssay
DT40 TDP1 CPT = growth inhibition of DT40 Tdp1-/-;hTDP1 cells with camptothecin (screen for TDP1 inhibitors) | Potency, µM (top dose mostly 46.2 µM), without a hit: at the top dose activity change, negative = growth inhibition, hits mostly inhibitors | chicken DT40 Tdp1-/-;hTDP1 cells + 20 nM CPT, ATP luminescence, 48 h | 420,000 compounds, 12% hits | AID 686979; further: potency means the concentration at half of the fitted maximal effect; nearly all actives have a fitted effect of over 55% in size
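Chicken DT40 Tdp1-/- cells complemented with human TDP1, 400 cells/well, exposed to compounds plus 20 nM camptothecin for at least 48 h at 37 C; viability read as ATP content by CellTiter-Glo luminescence.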
TDP1 inh = TDP1 (human) enzyme inhibition | Q9NUW8 | recombinant TDP1, AlphaScreen DNA substrate cleavage | Potency, µM (top dose mostly 130 µM), without a hit: at the highest dose activity change, negative = inhibition, actives largely listed as inhibitors | 350,000 compounds, 0.28% hits; further: potency means the concentration at half of the fitted maximal effect; nearly all actives have a fitted effect of over 40% in size
Target sequence (Q9NUW8 whole entry, looked up): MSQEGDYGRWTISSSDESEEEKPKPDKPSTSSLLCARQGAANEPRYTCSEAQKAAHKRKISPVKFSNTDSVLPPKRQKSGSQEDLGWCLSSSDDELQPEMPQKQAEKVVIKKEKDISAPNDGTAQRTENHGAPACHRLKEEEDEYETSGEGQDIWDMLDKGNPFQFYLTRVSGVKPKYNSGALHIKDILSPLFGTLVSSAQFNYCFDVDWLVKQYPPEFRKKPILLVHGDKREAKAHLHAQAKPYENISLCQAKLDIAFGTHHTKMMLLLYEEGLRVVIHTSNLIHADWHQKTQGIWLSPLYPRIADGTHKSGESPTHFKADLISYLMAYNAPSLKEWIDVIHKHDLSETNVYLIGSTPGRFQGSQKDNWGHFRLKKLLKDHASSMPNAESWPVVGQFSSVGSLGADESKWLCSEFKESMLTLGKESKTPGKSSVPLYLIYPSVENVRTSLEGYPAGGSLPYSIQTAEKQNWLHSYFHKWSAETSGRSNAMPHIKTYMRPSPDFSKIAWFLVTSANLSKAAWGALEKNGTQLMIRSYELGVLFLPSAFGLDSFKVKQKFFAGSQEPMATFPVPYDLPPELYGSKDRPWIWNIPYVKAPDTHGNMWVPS
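AlphaScreen read-out: signal falls as enzyme removes the 3' tyrosine-FITC from a 5'-biotinylated DNA oligo (15 nM, 5 min, RT). Enzyme was E. coli-made recombinant Tdp1 at 1 nM, exposed to compound for 15 min beforehand; beads 10 ug/ml, 10 min.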
TDP1 cell noCPT = qHTS for Inhibitors of human tyrosyl-DNA phosphodiesterase 1 (TDP1): qHTS in cells in absence of CPT; DT40 Tdp1-/- hTDP1 cells, no CPT, ATP luminescence, 48 h; 420,000 compounds, 15% hits; Potency, µM (highest dose often 46.2 µM), inactives show top-dose activity change, negative = growth inhibition, usual class: inhibitors; further: potency means the concentration at half of the fitted maximal effect; nearly all actives have a fitted effect of over 55% in size
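Growth of hTDP1-complemented DT40 Tdp1-knockout cells is measured by ATP luminescence after at least 48 hr compound exposure at 37 °C, with DMSO substituting for the 20 nM CPT used in the parallel screen.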
CtBP-E1A inh = blocks the CtBP interaction with E1A; AlphaScreen GST-E1A/His-CtBP binding, 1536-well; hits give low values; activity change, % (concentration not given with the values); 340,000 compounds, 0.49% hits; AID 651724; in the data active means activity change below about -65%; inconclusive means mostly about -30% to -63%
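Homogeneous bead-based format: GST-tagged E1A captured on glutathione donor beads, His-tagged CtBP on nickel acceptor beads; compounds precede bead addition by 2 h at 37 °C.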
Six1-Eya2 inh = inhibitors of human Six1/Eya2 interaction; AlphaScreen GST-Six1/His-Eya2 binding, biochemical; hits give low values; activity change, % (test concentration not listed); 360,000 compounds, 0.56% hits; in the data active means activity change below about -65%; inconclusive means mostly about -30% to -63%
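Compounds are tested against tagged Six1 and Eya2 proteins bridged by glutathione donor and nickel acceptor beads; after a one-hour incubation at 37 °C without light, AlphaScreen emission is recorded.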
IL1B secr inh = blocks inflammasome-driven IL-1 beta release; THP-1 LPS/ATP IL-1B secretion, AlphaLISA, 16 h; hits give low values; activity change, % at 57.5 µM; 360,000 compounds, 4.7% hits; in the data active means activity change below about -50%; inconclusive means mostly about -30% to -49%
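THP-1 cells pretreated 1 hr with compounds (up to 57.5 uM final), then stimulated with LPS (250 ng/mL final) plus ATP (1.25 mM final); secreted IL-1B measured by AlphaLISA after 16 hr, decreased signal indicating inhibition.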
* marks the source's active call; other numbers are inactive results; ? = inconclusive; / = no result given; ! = a repeat was not active; [ ] = remark or other dose. Only some compounds are listed: those with a hit (about 18% of all), similar ones and a draw of the others. Unless noted, the call rests on the fitted dose curve; in most records, active means well fitted curve in the direction sought with a large enough effect; inconclusive means small, poorly fitted or top-dose-only effect, or another doubt; inactive means no such curve, though single readings can be large; an effect the other way counts as inactive or inconclusive. On the % scale 0 is the no-effect control and ±100 the full control effect.

SMILES	DT40 TDP1 CPT	TDP1 inh	TDP1 cell noCPT	CtBP-E1A inh	Six1-Eya2 inh	IL1B secr inh
COC(=O)c1cccc(Nc2c(-c3ccc(OC)cc3)nc3nc[nH]n23)c1	21µM*	6%	?	/	/	/
N#Cc1cc([N+](=O)[O-])ccc1NCCc1ccccn1	6%	3%	0%	-8	-7	16
CN1OC[C@@H]2CN(Cc3ccc(Cl)cc3)[C@H](c3ccc(N4CCCCC4)cc3)C[C@@H]21	?	/	?	?	?	-20
O=S(=O)(c1ccc(-c2n[nH]c(=S)o2)cc1)N1CCCC1	2%	/	-13%	-2	-2	26
CC1(Oc2ccc3ccccc3c2)CCN(Cc2cccn2-c2nccs2)C1 (configuration not stated)	29µM*	/	23µM*	-21	-23	-18
O=C(c1ccco1)N1CCN(C(=O)N2c3ccccc3Sc3ccccc32)CC1	0.23µM*	7%	0.63µM*	11	-4	21
O=C(NCCC1CCCCN1S(=O)(=O)c1ccccc1)C(=O)NCc1ccc(F)cc1 (configuration not stated)	?	-1%[0.505 µM]	18µM*	-2	-5	-25
C/C(=N\NC(=O)CNC(=O)c1ccc2c(c1)OCO2)c1ccco1	2%	3%	-3%	/	1	30
Nc1cc([N+](=O)[O-])ccc1OCc1ccccc1	18µM*	/	?	6	-6	7
CC(=O)Nc1ccc(CNc2nc3cc(-c4cccc(C(F)(F)F)c4)sc3c(=O)n2C)cc1	23µM*	/	21µM*	1	5	20
O=C(Nc1ccc(F)c(Cl)c1)C1Cc2ccccc2CN1S(=O)(=O)c1ccc(F)cc1 (configuration not stated)	?	6%	?	/	/	/
COC(=O)c1ccc(CSc2nnc(CNC(=O)COc3ccc(Cl)cc3)o2)o1	16µM*	5%	?	-1	-3	-11
Nc1ccc(-c2c3ccccc3nc3ccccc23)cc1	-8%	/	-27%	3	13	3
C#Cc1ccc(CN2CCC(C(=O)Nc3ccc(Oc4ccccc4)nc3)CC2)cc1	15µM*	3%	?	-1	-8	?
CC(=O)Nc1cccc(S(=O)(=O)N2CCN(S(=O)(=O)c3c(F)cccc3F)CC2)c1	/	0%	/	/	/	/
COc1ccc(CCNc2nc3ccccc3n3nnnc23)cc1OC	-22%	2%	-29%	-1	-6	32
COc1ccc(CNC(=O)Cn2c(=O)oc3cc(S(=O)(=O)N4CCCCCC4)ccc32)cc1	13µM*	6%	16µM*	/	/	/
COc1ccc(C(OCC(O)CNC(C)c2ccccc2)c2ccc(OC)cc2)cc1 (configuration not stated)	?	5%	23µM*	-20	-5	-98*
Cc1cc(C)c(S(=O)(=O)N2CCOC2CNC(=O)C(=O)NCCCn2ccnc2)c(C)c1 (configuration not stated)	-13%	1%	-3%	?	-70*	-17
CCCCN(Cc1ccccc1)C(=O)c1oc(=O)c2ccccc2c1-c1ccc(C)cc1	21µM*	0%	?	/	/	/
CC(=O)NC1=NN(c2ccccc2)C(=O)C1	-3%	0%	-9%	3	3	-5
Cc1ccc(NC(=S)N=Nc2c(O)[nH]c3ccccc23)cc1	6.5µM*	8%	7.3µM*	-15	-10	0
CCOC(=O)[C@@H]1[C@H]2COc3ccc(Br)cc3[C@H]2N2C(=O)N(c3ccc(Cl)cc3)C(=O)[C@]12C	?	1%	9.2µM*	-6	-4	-3
COc1cccc(NC(=O)CN(C)C(=O)CSc2nc3ccccc3s2)c1	?	9%	?	12	-12	22
COc1ccc(NC(=O)CNC(c2ccccc2)c2ccccc2)cc1Cl	?	/	?	2	6	-18
SMILES	DT40 TDP1 CPT	TDP1 inh	TDP1 cell noCPT	CtBP-E1A inh	Six1-Eya2 inh	IL1B secr inh
COc1cccc(NC(=O)CCC2CCN(C(=O)C(OC)c3ccccc3)CC2)c1 (configuration not stated)	16µM*	/	21µM*	-3	-8	-4
COc1ccc(-c2cc(C(=O)NNC(=O)c3csc(N4CCOCC4)n3)c3ccccc3n2)cc1	-26%	0%[0.505 µM]	?	-28	-25	-15
CCn1c2ccccc2c2cc(NC(=O)c3cccc(OC)c3OC)ccc21	8.2µM*	2%	4.1µM*	22	23	-26
CCOCCCNC(=O)c1c[nH]c2ccc(C)cc2c1=O	1%	2%	-27%	-1	-2	-10
CCN1CCN(C(=O)c2ccc(Sc3ccccc3Cl)c([N+](=O)[O-])c2)CC1	?	5%	?	4	-15	-11
C=CCn1c(-c2ccc(Cl)cc2)c[nH]c1=S	-13%	2%	?	-13	-4	10
CC(C)COCC(CN(Cc1ccccc1)c1ccccc1)N1CCCC1 (configuration not stated)	10µM*!	8%[56.1 µM]	26µM*	-18	-16	-83*
COc1ccccc1CCNC(=O)Cc1c(C)c2c(cc(C)c3c(C)c(C)oc32)oc1=O	-13%	-2%	-8%	/	/	/
COc1ccc(C(=O)NCCc2sc(-c3ccc(F)cc3)nc2C)cc1OC	?	4%	15µM*	/	/	/
O=C1c2ccccc2C(=O)N1CCOc1ccccc1	0%	/	-12%	0	8	4
O=C(Nc1nnc(-c2ccc3c(c2)CCCC3)o1)c1c(F)cccc1F	10%	7%	-19%	-2	0	3
O=S(=O)(c1ccccc1)N1CCC2(CCCN(c3ccncc3)C2)CC1	2.1µM*	/	1.2µM*	/	/	/
CCNc1nc(NC(C)C)nc(N(n2cnnc2)S(=O)(=O)c2ccc(C)cc2)n1	-12%	0%	?	0	11	0
